This is part of a sample that, as a whole, favours compounds with a hit. Of some 79,000 tested, about 15% had one in any assay. Values without a mark were called inactive. Active and inactive are the calls of the source. Rule as the data show it: active = growth inhibition above about 70%; inactive = the rest.

From PubChem BioAssay (NCI) come the findings set out here.

Test [1] can be described thus: NCI Yeast Anticancer Drug Screen. Data for the rad50 strain (AID 155).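 Also: 0% = growth of vehicle-only cultures of the same strain.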 To be noted: S. cerevisiae rad50 strain growth inhibition; at 50.0 µM; stronger effect = higher value. Put shortly:
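Inhibition values express reduced yeast growth in compound-treated cultures relative to vehicle-treated controls.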

Test [2] is described as follows: NCI Yeast Anticancer Drug Screen. Data for the mec2-1 strain (AID 157). The conditions noted are these: S. cerevisiae mec2-1 strain, at 50.0 µM, stronger effect = higher value. Put shortly: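 Compounds were applied to mec2-1 yeast cells. Their growth was then compared with that of vehicle-treated cultures to give growth inhibition.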
A short description of test [3]: NCI Yeast Anticancer Drug Screen. Data for the sgs1 mgt1 strain (AID 161).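 Also: 0% = growth of cultures given vehicle only.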 The conditions noted are these: S. cerevisiae sgs1 mgt1 strain, at 50.0 µM, stronger effect = higher value. Put shortly:
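Percent growth inhibition was derived by comparing compound-exposed mutant yeast with vehicle-exposed cultures. The strain carries alterations in DNA damage repair.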

Test [4] is described as follows: NCI Yeast Anticancer Drug Screen. Data for the cln2 rad14 strain (AID 165).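 Also: 0% = growth equal to vehicle treated cultures.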 The conditions noted are these: S. cerevisiae cln2 rad14 strain, at 50.0 µM, stronger effect = higher value. Put shortly:
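Strain: cln2 rad14 yeast, altered in cell cycle control and DNA damage repair. Read-out: growth inhibition vs vehicle.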

The nature of test [5]: NCI Yeast Anticancer Drug Screen. Data for the bub3 strain (AID 167). The conditions noted are these: S. cerevisiae bub3 mutant strain, at 50.0 µM, stronger effect = higher value. In a few lines:
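Steps: expose the mutant yeast strain to compound; grow alongside vehicle-treated cultures; measure growth; express inhibition against the vehicle cultures.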

A short description of test [6]: NCI Yeast Anticancer Drug Screen. Data for the mlh1 rad18 strain (AID 175). The conditions noted are these: S. cerevisiae mlh1 rad18 strain growth inhibition; at 50.0 µM; stronger effect = higher value. Put shortly:
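A repair-deficient yeast strain is exposed to test compound, and growth is scored relative to vehicle-treated controls.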

On to `C[C@H](N)C(=O)/C=C/c1ccccc1`, for which the growth inhibition in test [1] was -18.8%; in test [2], -30.6%; in test [3] it was -6.05%; in test [4], 14.9%; in test [5], 8.8%; in test [6], -8.5%.

In the case of `CC1=[N+]([O-])C2(CCCC2)N(O)C1(C)C`, the growth inhibition in test [1] is -13.8%; in test [2] it was -0.7%; in test [3] it was 9.7%; in test [4], 19.5%; in test [5] it was -6.25%; in test [6], 12.8%.

Regarding `CC(=O)c1c2c(cc3c1CCC3)CCC2`, the growth inhibition in test [1] is -15.4%; in test [2] it was -47.2%; in test [3], -20.1%; in test [4], -26%; in test [5] it was -21.7%; in test [6], -0.8%.

Consider `FC1C2=C(SC1(F)F)C1CCC2C1` (stereo unspecified), for which the growth inhibition in test [1] is 4.9%; in test [2], -2.2%; in test [3] it was 28.1%; in test [4], 17.9%; in test [5], -4.05%; in test [6], 12.9%.

Take `CCOC(=O)C(NC(=O)CC)(Nc1ccc(S(=O)(=O)Nc2ncccn2)cc1)C(F)(F)F` (stereo unspecified): the growth inhibition in test [1] was -19.4%; in test [2], -14.9%; in test [3], -10.5%; in test [4] it was 20.1%; in test [5] it was -9.55%; in test [6], -7.05%.

In the case of `O=C1CC(C(=O)O)Cc2c(Br)ccc(O)c21` (stereo unspecified), the growth inhibition in test [1] is 20.8%; in test [2], 13.8%; in test [3], -22.5%; in test [4] it was -3.6%; in test [5] it was -34%; in test [6], -44.4%.

`NC(=O)C1=Cc2cccn2-c2ccccc2S1`: the growth inhibition in test [1] is 3.45%; in test [2], -2.1%; in test [3] it was -2.75%; in test [4], -16.6%; in test [5], 2.1%; in test [6], 0.8%.

In the case of `CC(=O)c1sc(Nc2ccc(S(=O)(=O)Nc3nc(C)cc(C)n3)cc2)nc1C`, the growth inhibition in test [1] was 15.6%; in test [2] it was -0.75%; in test [3], 8.9%; in test [4], 31.3%; in test [5], -11.7%; in test [6] it was -10.1%.

As to `Cn1c(=O)c2ccccc2[n+]2c(-c3cccc([N+](=O)[O-])c3)csc12`, the growth inhibition was -3.9% in test [1]; -15.3% in test [2]; 41.5% in test [3]; 25.6% in test [4]; -8.85% in test [5]; -9% in test [6].

With `O=C(C(=O)c1cccc(C(=O)C(=O)c2ccccc2)c1)c1ccccc1`, the growth inhibition was 5.45% in test [1]; -10.6% in test [2]; -15.2% in test [3]; 17.3% in test [4]; -29% in test [5]; 9.5% in test [6].

On to `COC(=O)[C@H]1C=C[C@@H](C)n2c(=O)c3ccccc3c(=O)n21`, for which the growth inhibition in test [1] is -9%; in test [2] it was 15.4%; in test [3], -1.4%; in test [4] it was -9.75%; in test [5], -19.1%; in test [6], -6.8%.

`Cc1ccc(/C=N/S(=O)(=O)Cc2ccccc2)cc1`: the growth inhibition in test [1] is -11.6%; in test [2], 3.8%; in test [3] it was 10.2%; in test [4] it was 4.9%; in test [5], 0.15%; in test [6] it was -0.15%.

Consider `CCN(CC)C(=O)CS(=O)(=O)c1ccc(N)cc1`, for which the growth inhibition in test [1] is 3.55%; in test [2], -8.5%; in test [3], 2%; in test [4], 23.9%; in test [5] it was 7.35%; in test [6], 14.7%.

For `O=C1NC(Cc2ccc(O)cc2)C(=O)N1c1ccccc1O` (stereo unspecified), the growth inhibition in test [1] is 2.5%; in test [2] it was 0.95%; in test [3], 5.35%; in test [4], 2.5%; in test [5], -6.9%; in test [6], 3.5%.

Turning to `Cc1nc(C#N)c(=N)n(CCCO)c1-c1ccccc1`, the growth inhibition in test [1] is 7.2%; in test [2], -8.45%; in test [3], 10.3%; in test [4] it was -28.5%; in test [5], 16.4%; in test [6], 5.15%.

For the molecule `OC(CC1=NCCS1)(c1ccccc1)c1ccccc1`, the growth inhibition in test [1] is 98% (active); in test [2] it was 98.8% (active); in test [3], 96.8% (active); in test [4], 98.1% (active); in test [5], 98.2% (active); in test [6], 98.2% (active).

As to `CCN1CCCC(Nc2cc(C)nc(/N=C(\N)Nc3ccc(Cl)c(Cl)c3)n2)C1` (stereo unspecified), the growth inhibition was 97.2% (active) in test [1]; 98% (active) in test [2]; 98.4% (active) in test [3]; 87.3% (active) in test [4]; 96.1% (active) in test [5]; 98% (active) in test [6].

Take `O=c1cc(Cl)ncn1C1OC(CO)C(O)C1O` (stereo unspecified): the growth inhibition was -17% in test [1]; -21.1% in test [2]; -27.6% in test [3]; -14.3% in test [4]; -27.6% in test [5]; -25.3% in test [6].

Regarding `CCOC(=O)/C(=C/c1ccc(N(CCC#N)CCC#N)cc1C)NC(=O)/C=C/c1ccccc1`, the growth inhibition in test [1] is -2.25%; in test [2] it was -5.85%; in test [3] it was -16.2%; in test [4], -20.6%; in test [5] it was -25.4%; in test [6] it was -9.65%.

For `CS(=O)(=O)Oc1ncc(Cl)cc1Cl`, the growth inhibition in test [1] is -15.4%; in test [2], 2%; in test [3], -1.85%; in test [4], 14.5%; in test [5], 1.35%; in test [6] it was -8.1%.

Consider `Cc1csnn1`, for which the growth inhibition is -12.7% in test [1]; -17.9% in test [2]; 8.5% in test [3]; -1.4% in test [4]; -1.6% in test [5]; -21.6% in test [6].
